Where a name gives a salt, the structure may show the parent alone. ± gives the standard deviation or the standard deviation of the averaged measurements.
Key:
Conditions in all cases: 25 µM; exposure: 24-48 hpf
[1] = system: Danio rerio Tg(wt1b:EGFP) embryo, pronephros; assay: glomerular separation, fold change vs DMSO control; higher = glomeruli further apart (abnormal)
Method in brief: (§1)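 Dechorionated Tg(wt1b:EGFP) zebrafish embryos were kept from 24 to 48 hpf at 28.5°C in HEPES-buffered E3 containing 0.003% PTU, 0.5% DMSO and 25 μM compound. The pronephroi were then imaged from the dorsal side in agarose-filled 96-well plates at 470 nm with 10 z-slices, and 16 reference points were placed by hand on maximum projections in Fiji so that a macro could calculate distances and angles. Values lying more than 2 SD from the mean of a feature were discarded. Every feature is given as a fold change against the mean of DMSO-treated embryos from the same day.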

[2] = system: Danio rerio Tg(wt1b:EGFP) embryo, pronephros; assay: glomerular width (mean of left and right), fold change vs DMSO control; higher = wider glomerulus
Method in brief: as §1

[3] = system: Danio rerio Tg(wt1b:EGFP) embryo, pronephros; assay: fraction of imaged embryos annotated as normal kidney; higher = less nephrotoxic; extreme values may be limits of the assay
Method in brief: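 The read-out is the proportion of embryos in each treatment manually annotated as normal-kidney. Exposure ran from 24 to 48 hpf at 28.5°C in 12-well plates, using dechorionated Tg(wt1b:EGFP) zebrafish embryos in 5 mM HEPES-buffered E3 with 0.003% PTU, 0.5% DMSO and 25 μM compound. For imaging, larvae were anaesthetised with tricaine, positioned dorsally in agarose-filled 96-well plates and captured by widefield fluorescence (470 nm, 10 z-slices), with scoring done on maximum projections.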

[4] = system: Danio rerio Tg(wt1b:EGFP) embryo, pronephros; assay: pronephric angle neck segment to proximal convoluted tubule (mean of left and right), fold change vs DMSO control; higher = larger pronephric angle
Method in brief: as §1

SMILES	glomerular separation [1]	glomerular width [2]	fraction of imaged embryos annotated as normal kidney [3]	pronephric angle neck segment [4]
COc1ccc2c(c1)C(=O)N(CCc1ccc(S(=O)(=O)NC(=O)NC3CCCCC3)cc1)C(=O)C2(C)C [Gliquidone]	1.07 ± 0.54	0.883 ± 0.011	1	1.12 ± 0.039
O=C(CCNNC(=O)c1ccncc1)NCc1ccccc1 [Nialamide]	1.06 ± 0.4	0.97 ± 0.056	0.583	0.99 ± 0.061
C[C@]12CC[C@H]3C(=CCc4cc(O)ccc43)[C@@H]1CCC2=O [Equilin]	1.59 ± 0.67	0.988 ± 0.038	0.25	1.17 ± 0.015
CN[C@@H]1[C@H](O[C@H]2[C@H](O[C@H]3[C@H](O)[C@@H](O)[C@H](N=C(N)N)[C@@H](O)[C@@H]3N=C(N)N)O[C@@H](C)[C@]2(O)C=O)O[C@@H](CO)[C@H](O)[C@H]1O [Streptomycin sulfate]	0.691 ± 0.22	1.08 ± 0.098	0.917	0.959 ± 0.043
CN(N=O)C(=O)N[C@@H](C=O)[C@@H](O)[C@H](O)[C@H](O)CO [Streptozotocin]	0.671 ± 0.14	1.06 ± 0.047	1	1.01 ± 0.025
OC(CCN1CCCCC1)(c1ccccc1)c1ccccc1 [Pridinol methanesulfonate salt]	0.797 ± 0.22	1.02 ± 0.06	1	0.986 ± 0.089
Cn1nnc2c(C(N)=O)ncn2c1=O [Temozolomide]	0.665 ± 0.25	1 ± 0.046	0.917	0.9479 ± 0.0066
COc1ccc(C(Cl)=C(c2ccc(OC)cc2)c2ccc(OC)cc2)cc1 [Chlorotrianisene]	0.709 ± 0.16	1.028 ± 0.007	1	0.953 ± 0.013
CCC(=O)O[C@]1(C(=O)SCF)[C@H](C)C[C@H]2[C@@H]3C[C@H](F)C4=CC(=O)C=C[C@]4(C)[C@@]3(F)[C@@H](O)C[C@@]21C [Fluticasone propionate]	1.84 ± 0.75	1.27 ± 0.021	0.0833	1.04 ± 0.079
Cc1ccc(O)c([C@H](CCN(C(C)C)C(C)C)c2ccccc2)c1 [Tolterodine tartrate]	1.13 ± 0.42	1.06 ± 0.022	0.818	0.986 ± 0.044
Clc1ccccc1C(c1ccccc1)(c1ccccc1)n1ccnc1 [Clotrimazole]	2.06 ± 1.1	0.861 ± 0.11	0.583	1.26 ± 0.1
C=CC1=C(C(=O)O)N2C(=O)[C@@H](NC(=O)/C(=N\O)c3csc(N)n3)[C@H]2SC1 [Cefdinir]	0.772 ± 0.34	1.04 ± 0.029	1	1.003 ± 0.0083
Cc1cc(-n2c(=O)[nH]c(=O)n(C)c2=O)ccc1Oc1ccc(SC(F)(F)F)cc1 [Toltrazuril]	1.34 ± 0.62	0.8688 ± 0.0053	0.5	1.09 ± 0.045
CN1CCOC(c2ccccc2)c2ccccc2C1 (stereo not given) [Nefopam hydrochloride]	0.828 ± 0.19	0.982 ± 0.05	0.909	1.02 ± 0.012
COc1cc(NC(C)CCCN)c2ncccc2c1 (stereo not given) [Primaquine diphosphate]	1.04 ± 0.21	1.04 ± 0.079	1	1.01 ± 0.074
O=C1NCC2(CCN(CCc3ccccc3)CC2)O1 [Fenspiride hydrochloride]	1.24 ± 0.7	0.944 ± 0.024	0.833	1.09 ± 0.038
C[C@]12CCC(=O)C=C1CC[C@@H]1[C@@H]2C(=O)C[C@@]2(C)[C@H]1CC[C@]2(O)C(=O)CO [Cortisone]	1.08 ± 0.37	1.13 ± 0.017	0.917	1.031 ± 0.0011
OC(CCN1CCCCC1)(c1ccccc1)C1CC2C=CC1C2 (stereo not given) [Biperiden hydrochloride]	1.06 ± 0.13	1.02 ± 0.047	0.917	1.01 ± 0.022
O=C(CCCCC(=O)Nc1c(I)cc(I)c(C(=O)O)c1I)Nc1c(I)cc(I)c(C(=O)O)c1I [Iodipamide]	0.857 ± 0.54	1.05 ± 0.076	0.75	1.0067 ± 0.00076
CCN(CC)C(=S)SSC(=S)N(CC)CC [Disulfiram]	3.4 ± 1.9	0.458 ± 0.05	0	1.7 ± 0.043
NC[C@H]1O[C@H](O[C@H]2[C@H](O)[C@@H](O[C@H]3O[C@H](CO)[C@@H](O)[C@H](N)[C@H]3O)[C@H](N)C[C@@H]2N)[C@H](N)C[C@@H]1O [Tobramycin]	1.49 ± 0.73	0.94 ± 0.056	0.583	1.01 ± 0.011
CCN1CC(CCN2CCOCC2)C(c2ccccc2)(c2ccccc2)C1=O (stereo not given) [Doxapram hydrochloride]	0.953 ± 0.32	0.981 ± 0.0026	0.833	0.9542 ± 0.0079
CC(=O)CC(c1ccc([N+](=O)[O-])cc1)c1c(O)c2ccccc2oc1=O (stereo not given) [Acenocoumarol]	0.834 ± 0.45	0.94618 ± 0.00069	0.8	1.07 ± 0.076
O=C(NC(Cc1cc(=O)[nH]c2ccccc12)C(=O)O)c1ccc(Cl)cc1 (stereo not given) [Rebamipide]	0.748 ± 0.25	0.942 ± 0.061	0.917	0.972 ± 0.034
CCC(=O)OCC(=O)[C@@]1(OC(=O)CC)[C@H](C)C[C@H]2[C@H]3[C@H]([C@@H](O)C[C@@]21C)[C@@]1(C)C=CC(=O)C=C1C[C@H]3Cl [Alclometasone dipropionate]	1.33 ± 0.61	1.23 ± 0.026	0.333	1.0427 ± 2.1e-05
CN1CCCN=C1/C=C/c1cccs1 [Pyrantel tartrate]	0.9 ± 0.18	0.937 ± 0.024	0.917	1.074 ± 0.0072
C/C(=C(\CCOP(=O)(O)O)SC(=O)c1ccccc1)N(C=O)Cc1cnc(C)nc1N [Benfotiamine]	1.54 ± 0.89	0.995 ± 0.021	0.75	0.949 ± 0.013
CC(=O)Nc1c(I)c(C(=O)N[C@H]2C(O)O[C@H](CO)[C@@H](O)[C@@H]2O)c(I)c(N(C)C(C)=O)c1I (stereo not given in full) [Metrizamide]	0.874 ± 0.3	1.11 ± 0.1	0.833	0.988 ± 0.025

SMILES	glomerular separation [1]	glomerular width [2]	fraction of imaged embryos annotated as normal kidney [3]	pronephric angle neck segment [4]
COc1ccc(NS(=O)(=O)c2ccc(N)cc2)nn1 [Sulfamethoxypyridazine]	0.681 ± 0.15	1.03 ± 0.1	1	1.006 ± 0.0011
CCCCC[C@H](O)/C=C/[C@H]1[C@H](O)CC(=O)[C@@H]1CCCCCCC(=O)O [Alprostadil]	1.21 ± 0.52	0.867 ± 0.036	0.75	1.09 ± 0.047
CCN(CC)CCNc1ccc(CO)c2sc3ccccc3c(=O)c12 [Hycanthone]	1.12 ± 0.27	0.968 ± 0.052	0.833	0.977 ± 0.059
C=C(CC)C(=O)c1ccc(OCC(=O)O)c(Cl)c1Cl [Ethacrynic acid]	1.05 ± 0.28	1.02 ± 0.0053	0.75	0.9182 ± 0.0012
N=C(N)NC(=N)NCCc1ccccc1 [Phenformin hydrochloride]	0.95 ± 0.25	0.978 ± 0.021	0.917	0.956 ± 0.029
COc1cccc2c1C(=O)c1c(O)c3c(c(O)c1C2=O)C[C@@](O)(C(=O)CO)C[C@@H]3O[C@H]1C[C@H](N)[C@@H](O)[C@H](C)O1 [Epirubicin hydrochloride]	1.93 ± 0.41	1.07 ± 0.031	0.75	0.963 ± 0.053
COc1cc(C(=O)NCc2ccc(OCCN(C)C)cc2)cc(OC)c1OC [Trimethobenzamide hydrochloride]	1.09 ± 0.18	1.05 ± 0.012	0.833	0.9712 ± 0.0027
CCC(NC(C)C)C(O)c1ccc(O)c(O)c1 (stereo not given) [Isoetharine mesylate salt]	1.01 ± 0.56	1.074 ± 0.0074	0.75	1.01 ± 0.032
CCOC(=O)O[C@]1(C(=O)COC(=O)CC)CC[C@H]2[C@@H]3CCC4=CC(=O)C=C[C@]4(C)[C@H]3[C@@H](O)C[C@@]21C [Prednicarbate]	1.89 ± 0.71	1.11 ± 0.066	0.417	1.03 ± 0.058
OC[C@H]1O[C@@H](Oc2ccc(O)cc2)[C@H](O)[C@@H](O)[C@@H]1O [Arbutin]	0.869 ± 0.33	1.021 ± 0.0053	0.917	0.933 ± 0.018
Cn1c(=O)c2[nH]cnc2n(C)c1=O [Aminophylline]	0.664 ± 0.15	0.992 ± 0.021	1	0.871 ± 0.011
C[C@@H](O)[C@H]1C(=O)N2C(C(=O)O)=C(SCCNC=N)C[C@H]12 [Imipenem]	0.805 ± 0.16	1.091 ± 0.01	1	0.951 ± 0.015
CC(=O)OCC(=O)[C@@]12OC(C)(C)O[C@@H]1C[C@H]1[C@@H]3C[C@H](F)C4=CC(=O)C=C[C@]4(C)[C@@]3(F)[C@@H](O)C[C@@]12C [Fluocinonide]	1.04 ± 0.63	1.4 ± 0.044	0.417	1.05 ± 0.067
CCCCc1cc2ccccc2c(OCCN(C)C)n1 [Dimethisoquin hydrochloride]	0.777 ± 0.2	0.942 ± 0.065	0.917	0.9905 ± 0.004
NCCc1c[nH]cn1 [Histamine dihydrochloride]	1.1 ± 0.25	0.9518 ± 0.0028	0.833	1.03 ± 0.03
CCC1(c2ccccc2)C(=O)NCNC1=O [Primidone]	0.835 ± 0.33	1.0079 ± 0.00034	0.917	1.03 ± 0.025
Nc1nc(CC(=O)Nc2ccc(CCNC[C@H](O)c3ccccc3)cc2)cs1 [Mirabegron]	0.841 ± 0.26	1.04 ± 0.067	0.833	0.965 ± 0.014
CC(=O)O[C@H]1C[C@@]2(C)[C@@H](C[C@@H](O)[C@H]3[C@@]4(C)CC[C@@H](O)[C@@H](C)[C@@H]4CC[C@@]32C)/C1=C(\CCC=C(C)C)C(=O)O [Fusidic acid sodium salt]	0.853 ± 0.16	1.06 ± 0.025	1	1.02 ± 0.014
CC(COc1ccccc1)NC(C)C(O)c1ccc(O)cc1 (stereo not given) [Isoxsuprine hydrochloride]	1.07 ± 0.26	1.08 ± 0.024	1	0.928 ± 0.029
COc1ccc2cc(CCC(C)=O)ccc2c1 [Nabumetone]	1.26 ± 0.44	1 ± 0.011	0.75	1.06 ± 0.038
Cc1ccccc1OCC(O)CO (stereo not given) [Mephenesin]	1.06 ± 0.57	1.01 ± 0.012	0.917	0.993 ± 0.033
CN1CCC(=C2c3ccccc3CCc3sccc32)CC1 [Pizotifen malate]	1.26 ± 0.48	0.84842 ± 0.00054	1	1.06 ± 0.0029
COc1cc(NS(=O)(=O)c2ccc(N)cc2)nc(OC)n1 [Sulfadimethoxine]	1.02 ± 0.48	1.04 ± 0.014	1	1.01 ± 0.021
O=C(O)CNC(=O)C(CS)Cc1ccccc1 (stereo not given) [Thiorphan]	0.84 ± 0.35	1.04 ± 0.036	0.75	0.994 ± 0.017
CN(C)CCC=C1c2ccccc2C=Cc2ccccc21 [Cyclobenzaprine hydrochloride]	1.02 ± 0.31	0.977 ± 0.043	0.833	1.03 ± 0.0042
CCCCN(CCCC)CCC(O)c1cc2c(Cl)cc(Cl)cc2c2cc(C(F)(F)F)ccc12 (stereo not given) [Halofantrine hydrochloride]	4.43 ± 1.8	0.655 ± 0.038	0	1.32 ± 0.061
NS(=O)(=O)c1cc2c(cc1C(F)(F)F)NC(Cc1ccccc1)NS2(=O)=O (stereo not given) [Bendroflumethiazide]	1.15 ± 0.68	0.896 ± 0.043	0.875	1.09 ± 0.083

Reference: the supplement of paper PMC7366291
